Source: PubChem (several laboratories)
An excerpt weighted towards active compounds, which were near 9.6% of everything screened.
HCT116 PTEN-null: growth suppressors of cells with PTEN tumor suppressor deletion; HCT116 PTEN-null viability, CellTiter-Glo, 60 h; active compounds read low; viability, % at 10 µM; actives 1.2% (n = 140,000); AID 827;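 active = viability at or below a set limit, 4 SD under the median of all tested compounds, cut at about 3.7% in these data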;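 note: PTEN knockout HCT116 line with beta catenin targeted HCT116 as companion control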
bCat KO growth: beta-catenin-lacking colon tumor cell growth suppression. HCT116 beta-catenin knockout viability, CellTiter-Glo, 60 h; active compounds read low. viability, % at 10 µM. actives 1.5% (n = 140,000). AID 818;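 active = viability at or under a set limit, the compound median less 4 SD, cut at about 6% in these data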;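 note: 0% = Hyamine 1622 control at 20 µM and 100% = untreated cell control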
Insulin prom inh: TRM-6 insulin promoter activity inhibition; TRM-6 cells (human fetal islet line), insulin promoter-eGFP reporter, imaging; reporter expression induced with tamoxifen; inhibition, % at 2 µM; actives 0.9% (n = 130,000);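 active = inhibition above the mean plus 3 SD, with well images judged a real hit on visual review, cut at about 60% in these data, passing the limit was not always enough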
L major viab: Leishmania major promastigote growth inhibition; Leishmania major promastigotes, resazurin fluorescence viability; actives 9% (n = 200,000); inhibition, % at 10 µM; in the data active = inhibition above about 50%;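 note: promastigotes grown with compound for 44 hours at 28 °C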
Insulin prom up: MIN6 insulin promoter up-regulation | z-score at 5 µM | MIN6 insulin promoter-GFP reporter, high-content imaging; active compounds read high | actives 0.3% (n = 190,000) | AID 1625;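 active = z-score above 3 at 5 µM with at least 500 cells counted in the well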
Autophagy HCS: autophagy modulation, high-content screen; MEF GFP-LC3 puncta imaging; test concentration mostly 10 µM; calls only at 10 µM (by protocol); actives 0.98% (n = 190,000); AID 463193;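 active = percentage of spot-positive cells more than 3 SD above its plate mean, without a fluorescence outlier flag or 80% toxicity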;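 note: spot-positive cell cutoff set from DMSO-treated cells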
* marks the source's active call; other numbers are inactive results.

CCN(CC)C(=O)c1sc(NC(=O)Cc2ccc(OC)cc2)c(C#N)c1C was read as HCT116 PTEN-null 93, bCat KO growth 99, Insulin prom inh 29, L major viab 85*, Insulin prom up 0.37 and Autophagy HCS inactive.
`Cc1cccc(OCCn2c(-c3ccco3)nc3ccccc32)c1` gave HCT116 PTEN-null 51, bCat KO growth 53, Insulin prom inh -49, L major viab 22, Insulin prom up 0.46 and Autophagy HCS inactive.
For COc1cccc(OC)c1OCCNC(C)(C)C the results were HCT116 PTEN-null 105, bCat KO growth 89, L major viab -3, Insulin prom up -0.37 and Autophagy HCS inactive.
CCC(=O)Nc1ccc(C(=O)OCc2ccccc2)cc1 was read as Insulin prom inh 62, L major viab 0, Insulin prom up -0.48 and Autophagy HCS inactive.
Cc1nn(Cc2ccc(Cl)cc2Cl)c(C)c1NC(=O)NC12CC3CC(CC(C3)C1)C2 was read as HCT116 PTEN-null 42, bCat KO growth 47, Insulin prom inh -317, L major viab 100* and Autophagy HCS inactive.
COCCn1c(SCC(=O)N2CC(=O)Nc3ccccc32)nc2ccccc2c1=O was read as Insulin prom inh -29, L major viab -6, Insulin prom up 2.4 and Autophagy HCS inactive.
For NC(=O)N/N=C/c1coc2ccc3ccccc3c2c1=O the results were Insulin prom up 0.13.
`CCOC(=O)c1c(NC(=O)CSc2nnc(-c3c[nH]c4ccccc34)n2C)sc2c1CCCC2` gave HCT116 PTEN-null 62, bCat KO growth 56, Insulin prom inh 7, L major viab 51*, Insulin prom up -1.1 and Autophagy HCS inactive.
`CCNC(=S)N/N=C/c1cccs1` gave HCT116 PTEN-null 101, bCat KO growth 99, Insulin prom inh -39, L major viab 100*, Insulin prom up -0.82 and Autophagy HCS inactive.
For O=C(Nc1cc(Cl)ccc1N1CCOCC1)c1ccc2c(c1)OCCO2 the results were Insulin prom inh 11, L major viab 9, Insulin prom up -1.1 and Autophagy HCS inactive.
For Cc1cccc(/N=C/c2c(O)cc(C)oc2=O)n1 the results were HCT116 PTEN-null 107, bCat KO growth 104, L major viab -5, Insulin prom up -0.07 and Autophagy HCS inactive.
`COCCCN1C(=O)C(=O)/C(=C(/O)c2ccc(OC(C)C)cc2)C1c1ccc(O)c(OC)c1` (centres undefined) gave HCT116 PTEN-null 99, bCat KO growth 102, Insulin prom inh 29, L major viab -10, Insulin prom up 0.19 and Autophagy HCS inactive.
Screening O=C(NCc1ccncc1)C(=O)NCC(c1ccco1)N1CCN(c2ccccc2F)CC1 (centres undefined) returned HCT116 PTEN-null 95, bCat KO growth 100, Insulin prom inh -38, L major viab 52*, Insulin prom up 0.23 and Autophagy HCS inactive.
Screening CCN(CC)S(=O)(=O)c1ccc(Cl)c(C(=O)OC)c1 returned HCT116 PTEN-null 95, bCat KO growth 93, Insulin prom inh -3, L major viab 61*, Insulin prom up -0.13 and Autophagy HCS inactive.
`Cn1c(=O)c2c(nc(SCCN3CCOCC3)n2Cc2ccccc2Cl)n(C)c1=O` gave HCT116 PTEN-null 97, bCat KO growth 95, L major viab 48, Insulin prom up -1.6 and Autophagy HCS inactive.
COc1ccc(NC(=O)Cn2ncc(Cl)c(Cl)c2=O)cc1S(=O)(=O)N1CCOCC1 was read as HCT116 PTEN-null 0.6*, bCat KO growth 0.9*, Insulin prom inh -14, L major viab 87*, Insulin prom up 0.2 and Autophagy HCS inactive.
Screening Cc1cc(C(=O)CSc2nc(N)cc(N)n2)c(C)n1C1CC1 returned Insulin prom inh 0, L major viab 10 and Autophagy HCS inactive.
Cc1[nH][nH]c(=O)c1C(c1cc2c(cc1Br)OCO2)c1c(C)[nH][nH]c1=O was read as Insulin prom inh 67*, L major viab 33, Insulin prom up -0.72 and Autophagy HCS inactive.
OC(CNCc1cccc(Br)c1)c1ccccc1 (centres undefined) was read as Insulin prom inh 5, L major viab 1 and Autophagy HCS inactive.
